Screening data as filed in PubChem BioAssay.
LANA DNA inh: inhibitors of KSHV LANA C-terminal domain DNA binding. MBP-C-LANA/FAM-LBS DNA binding, fluorescence polarization. inhibition, % at 9 µM. hit rate 0.078% among 340,000. AID 504423;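 active means highest replicate inhibition at or above 60% at 9 µM, even if other replicates fall short; inactive means all replicates below 60% inhibition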;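 further: 0% = neutral control wells and 100% = 4 µM acridine orange control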
EBNA-1 inh: blocks EBNA-1 binding to DNA | EBNA-1 DNA binding, fluorescence polarization | inhibition, % at 14.8 µM | hit rate 0.34% among 300,000 | AID 1950; in the data active means inhibition above about 28%
ZTA counter: counter-screen for EBNA-1 inhibitors: inhibitors of Epstein-Barr virus ZTA; ZTA-DNA binding, fluorescence polarization; hit rate 0.15% among 320,000; P03206; inhibition, % at 11 µM; in the data active means inhibition above about 33%
Keap1 Nrf2 FP: disrupts human Keap1 binding to Nrf2 peptide; Keap1 Kelch-Nrf2 peptide fluorescence polarization, 1536-well; inhibition, % at 9.4 µM; hit rate 0.15% among 340,000; in the data active means inhibition above about 12%;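 further: human Keap1 Kelch domain with fluorescein labeled Nrf2 9mer peptide probe; 0% = neutral control wells and 100% = peptide positive control; higher means more block of Keap1 binding to Nrf2 peptide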
E coli Lon inh: E. coli protease La inhibition; hit rate 0.42% among 360,000; purified E. coli Lon protease, fluorescence polarization; inhibition, % at 7.94 µM; AID 602123; in the data active means inhibition above about 13%, passing the limit was not always enough;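 further: 0% = enzyme with probe and DMSO and 100% = no enzyme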
Target sequence (P0A9M0 whole entry, looked up): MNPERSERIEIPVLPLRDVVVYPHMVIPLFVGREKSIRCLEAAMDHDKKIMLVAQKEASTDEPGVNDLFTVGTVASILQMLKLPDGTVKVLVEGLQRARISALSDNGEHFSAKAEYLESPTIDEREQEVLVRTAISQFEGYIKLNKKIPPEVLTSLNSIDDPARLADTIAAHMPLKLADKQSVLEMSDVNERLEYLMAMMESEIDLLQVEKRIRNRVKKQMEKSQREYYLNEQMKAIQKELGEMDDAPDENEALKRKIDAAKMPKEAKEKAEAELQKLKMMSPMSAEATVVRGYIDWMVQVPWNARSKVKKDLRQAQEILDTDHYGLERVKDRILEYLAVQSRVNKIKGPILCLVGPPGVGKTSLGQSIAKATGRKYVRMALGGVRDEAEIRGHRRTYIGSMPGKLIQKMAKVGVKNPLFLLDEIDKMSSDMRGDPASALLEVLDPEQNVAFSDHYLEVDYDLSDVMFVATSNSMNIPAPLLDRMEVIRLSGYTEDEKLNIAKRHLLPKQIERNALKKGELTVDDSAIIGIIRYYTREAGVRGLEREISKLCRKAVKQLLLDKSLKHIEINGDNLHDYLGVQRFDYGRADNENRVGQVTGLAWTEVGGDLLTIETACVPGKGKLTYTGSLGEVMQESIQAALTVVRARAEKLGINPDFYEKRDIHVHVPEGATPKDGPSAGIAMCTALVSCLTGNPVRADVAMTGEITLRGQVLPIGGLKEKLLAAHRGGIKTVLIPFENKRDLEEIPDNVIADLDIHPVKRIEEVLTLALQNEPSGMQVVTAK
ZTA inh confirm: EBV ZTA DNA binding inhibition, confirmation | inhibition, % at 11.1 µM | hit rate 30% among 320 | shares compounds with ZTA counter | Zta-ZRE DNA binding, fluorescence polarization | AID 2361;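 active means mean inhibition across triplicate runs above the hit threshold derived for the original primary screen, cut at about 33% in these data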;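 further: 0% = Zta with DMSO and 100% = wells lacking Zta protein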
EBNA1 counter: counter-screen for ZTA inhibitors: EBNA-1 DNA binding inhibition | shares compounds with ZTA counter | fluorescence polarization | inhibition, % at 14.8 µM | 320 tested, under 10 active; call rule not given here
Active calls of the source: *; x = no result given. Most compounds without a hit are left out; they make up all but 0.85% or so of the library.

SMILES	LANA DNA inh	EBNA-1 inh	ZTA counter	Keap1 Nrf2 FP	E coli Lon inh	ZTA inh confirm	EBNA1 counter
Cc1cccc2c1NC(C)CC2C (centres undefined)	1.1	20.7	97.4*	2.1	-9.4	11.9	-7.2
CC1CN(C(=O)COC(=O)c2cc(=O)[nH]c3ccccc23)CC(C)O1 (centres undefined)	x	x	x	x	-15.5	x	x
O=C(Nc1ccc2nc(-c3cccs3)[nH]c2c1)c1cccs1	1.3	-6.4	-11.7	-0.5	-0.7	x	x
Cc1csc(=O)n1CCC(=O)OCC(=O)NCc1ccc(F)cc1	1.1	-13.1	4.8	0.1	-3.4	x	x
O=C1NC[C@H](CCCCN2CCN(CCc3ccccc3)C(=O)C2=O)N(CCc2ccccc2)C1=O	x	x	x	x	-2.2	x	x
CCOc1ccc(S(=O)(=O)Nc2cccc(C(=O)NCC(c3ccco3)N3CCCC3)c2)cc1 (centres undefined)	-2.1	x	-5.3	-4.2	-0.5	x	x
COc1ccc(S(=O)(=O)Nc2cccc(C)n2)c2ccccc12	-0.2	5.5	33.5*	2.4	-7.3	6.4	-3.9
c1ccc(-n2ncc3c(N4CCN(c5ccccn5)CC4)nc(N4CCCCCC4)nc32)cc1	1.5	6.4	40.1*	2.1	-4.6	0.8	-5.4
Clc1ccc(OCCSc2ncccn2)c(Br)c1	-0.8	9.3	106.0*	0.2	-3.8	7.5	4.2
COc1cc2[nH]c(=S)nc(NCc3ccccc3)c2cc1OC	-0.3	2.7	11.2	2.1	6.2	x	x
Cc1cccc(CN2C(=O)/C(=C\c3ccc(C(=O)NCCCN4CCN(C)CC4)cc3)Oc3ccccc32)c1	-0.8	5.4	69.7*	-3.0	-1.1	49.8*	-9.7
Cn1c(SCC(=O)Nc2ccc(C(=O)O)cc2)nc2scc(-c3ccccc3Cl)c2c1=O	0.3	x	x	1.4	2.6	x	x
COc1ccc(C(=O)N2CCC(C)(C(=O)O)C2)cc1OC (centres undefined)	x	x	x	x	-2.1	x	x
COc1cccc(OC)c1OCC(O)CN1CCN(c2ccc(F)cc2)CC1 (centres undefined)	1.1	-4.6	-0.4	-4.4	7.4	x	x
Cc1ccccc1OCc1nnc(SCC(=O)NCc2ccco2)n1C	-0.6	12.9	35.0*	-2.5	1.4	-8.4	0.3
Nc1nnnn1/N=C/c1ccc(F)cc1	-0.4	-6.1	51.9*	2.0	-1.6	-1.0	-16.5
COc1ccc(Cn2c(SCc3cc(C)ccc3C)nc3cc(OC)c(OC)cc3c2=N)cc1	0.2	-6.0	12.1	2.9	-7.5	x	x
C#CCOCCOCCOCCNc1nc(N2CCN(C(=O)CCCCCCCCCCNC(=O)[C@H](CO)n3cc(CCCSC)nn3)CC2)nc(N2CCN(C(=O)CCCCCCCCCCNC(=O)[C@H](CCCN=C(N)N)n3cc(C[C@@H](C)CC)nn3)CC2)n1	1.7	2.6	95.9*	-2.0	-3.6	68.8*	-6.1
O=C(O)c1cccc(-n2cccc2/C=C/[N+](=O)[O-])c1	35.0	-3.7	56.3*	-1.3	-11.1	15.7	-8.4
Cc1cc(=O)n2c(C(=O)Nc3ccc(C)c(C)c3)c(C(=O)Nc3ccccc3)sc2n1	1.4	10.5	53.2*	3.5	-4.8	12.6	78.2*
C#CCOCCOCCOCCNc1nc(N2CCN(C(=O)CCCCCCCCCCNC(=O)Cn3cc(C[C@@H](C)O)nn3)CC2)nc(N2CCN(C(=O)CCCCCCCCCCNC(=O)[C@H](CCCN=C(N)N)n3cc(C[C@@H](C)CC)nn3)CC2)n1	-1.9	13.9	55.7*	-7.5	-10.0	17.8	-5.9
COc1ccccc1N(CC(=O)N1CCOCC1)S(C)(=O)=O	0.3	-2.6	-1.9	-5.6	-4.4	x	x
O=C1C=C(N2CCOCC2)c2ccccc2C1=O	5.5	-4.9	53.9*	-0.5	10.3	68.1*	-11.4
O=C(Nc1ccc(N2CCN(c3ncccc3C(F)(F)F)CC2)nc1)c1cccs1	3.6	1.1	-8.0	5.8	-5.9	x	x
O=C(O)CCn1cc(/C=C/C(=O)c2ccc(Cl)cc2)c(-c2ccc(Br)cc2)n1	-0.7	11.4	45.2*	-4.7	3.7	30.5	-4.1
